HCMV antiviral: inhibitors of human cytomegalovirus; actives 4.5% (n = 410,000); activity change, negative = inhibition, % at 57.5 µM; HFF cells, HCMV-luciferase reporter, 72 h; hits give low values; AID 1259415; in the data active = activity change below about -60%; inconclusive = no clear call, values can overlap the other calls; inactive = above about -39%
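Two-dose cell screen: HFF monolayers treated with compounds and infected with luciferase-expressing HCMV at 1 PFU/cell, 72 h at 37C, then lysed for luciferase measurement.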
VACV mCherry inh: vaccinia inhibition (mCherry reporter); Vaccinia virus mCherry reporter infection, fluorescence; Potency, µM (titrated, usually from 36.5 µM), without a hit: top-dose activity change, negative = inhibition, hits mostly inhibitors; AID 720579; actives 0.63% (n = 310,000); calls by dose curve; tested in A549 cells; also: potency is read from the fitted curve at half-maximal effect; nearly all actives have a fitted effect of over 35% in size
Marburg entry inh: inhibitors of Marburg virus binding or cell entry. Marburg virus pseudotyped entry inhibition, cell reporter. Potency, µM (titrated, usually from 37.8 µM), for inactives: top-dose activity change, negative = inhibition, most hits filed as inhibitors. actives 1.8% (n = 300,000); calls by dose curve; tested in HEK293 cells; also: potency is read from the fitted curve at half-maximal effect
Vaccinia Venus: inhibitors of vaccinia virus (Venus reporter); actives 0.46% (n = 330,000); AID 720580; Potency, µM (doses to about 36.5 µM), for inactives: top-dose activity change, negative = inhibition, most hits filed as inhibitors; Vaccinia virus Venus reporter expression, fluorescence; calls by dose curve; tested in A549 cells; also: potency is read from the fitted curve at half-maximal effect; nearly all actives have a fitted effect of over 30% in size
HCV inh: inhibitors of hepatitis C virus infection | Potency, µM (top dose mostly 41.8 µM), without a hit: at the top dose activity change, negative = inhibition, usual class: inhibitors | Huh7.5.1 HCVcc-Cre infection, luciferase reporter, 44 h | actives 3.4% (n = 340,000); active = well fitted inhibition curve with a large enough effect; inconclusive = small, poorly fitted or top-dose-only effect, or another doubt; inactive = no such curve, though single readings can be large or run the other way; also: potency is read from the fitted curve at half-maximal effect
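Antiviral activity was scored by luciferase reporter output from cells infected with HCVcc-Cre (~0.5 moi) in presence of compound, 44 h infection period, cells seeded 1,000/well 4 h prior.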
Lassa entry inh: Lassa virus entry inhibition; Lassa virus pseudotype entry inhibition, cell reporter; Potency, µM (doses to about 37.9 µM), inactives show at the top dose activity change, negative = inhibition, usual class: inhibitors; actives 1.2% (n = 300,000); AID 540256; calls by dose curve; tested in HEK293 cells; also: potency is read from the fitted curve at half-maximal effect; nearly all actives have a fitted effect of over 50% in size
An asterisk follows results filed as active; i = inactive; ? = inconclusive; / = no result shown; [ ] = dose if it differs, or a comment. An excerpt weighted towards active compounds, which were near 7.8% of everything screened. % is scaled to controls: 0 for no effect and ±100 for the full control effect.

SMILES	HCMV antiviral	VACV mCherry inh	Marburg entry inh	Vaccinia Venus	HCV inh	Lassa entry inh
COc1ccc(-c2noc(CSc3nc(N)c(-c4ccccc4)c(=O)[nH]3)n2)cc1OC	-14	/	-6%	-18%	?	-12%
C=CCn1c(COc2ccccc2F)nnc1SCC(=O)c1c[nH]c2ccccc12	-34	-15%	13µM*	-26%	?	?
O=[N+]([O-])c1ccccc1CNc1ccc(NCc2ccccc2[N+](=O)[O-])cc1	-74*	/	/	/	/	/
COc1ccc(NC(=O)Cn2nnc(-c3ccccc3NS(=O)(=O)c3ccccc3)n2)cc1	/	?	8.9µM*	-28%	-51%	?
COc1ccc(NCc2cc3cc4c(cc3n(CC(=O)Nc3cc(C)ccc3C)c2=O)OCCO4)cc1	-73*	?	/	-26%	/	5%[46.1 µM]
CC1=CC(=C(C#N)c2nc3ccccc3s2)C=C(C)N1CC1CCCO1 (stereo not drawn)	38	-23%	?	-25%	11µM*	23%
COc1ccc(-c2nc3sc(CCNC(=O)c4cc(OC)c(OC)c(OC)c4)c(C)n3n2)cc1	82	13%	/	-8%	/	-23%[46.1 µM]
CCOC(=O)c1c(NC(=O)COc2ccc(Cl)cc2C)sc(C(C)=O)c1C	8	6%	/	0%	/	-10%[46.1 µM]
CN=C1S/C(=C\c2cc(C)n(-c3ccccc3F)c2C)C(=O)N1C	-66*	-2%	?	-18%	?	?
COc1cc(NC(=O)c2cc(-c3ccc(Cl)c(Cl)c3)on2)cc(OC)c1OC	-18	-18%	-4%[46.1 µM]	-5%	/	?
C=CCc1ccc(OCCCCNC2CCCC2)c(OC)c1	?	i	?	-20%	10µM*	?
O=C(Nc1ccc(S(=O)(=O)N2CCCCC2)cc1)C1CC(=O)N(Cc2ccccc2)C1 (stereo not drawn)	-39	i	-12%	-21%	6%	5%[46.1 µM]
O=c1oc2ccccc2cc1-c1csc(Nc2nc3c(F)cccc3s2)n1	-28	-19%	?	-3%	13µM*	?
CCCCN(CC)CCCNC(=O)c1c(C)oc2ncnc(N3CCOCC3)c12	-66*	-15%	/	-18%	/	21%[46.1 µM]
CCN(CC)CCNC(=O)CSc1c2c(nc3cc(Cl)ccc13)CCCC2	-99*	-2%	/	-16%	10µM*	/
COc1cccc(/C=N/NC(=O)c2nc(-c3ccccc3)cc(-c3ccccc3)n2)c1O	-97*	-21%	?	-17%	17%	?
COc1ccc(-c2nc(-c3ccccn3)ncc2S(C)(=O)=O)cc1	-61*	-2%	3%[46.1 µM]	-4%	-9%	-12%
O=C(NCCc1ccc(Cl)cc1)c1cccn1-c1nnc(N2CCCCC2)s1	0	-16%	/	-11%	/	-19%[46.1 µM]
CNC(=S)Nc1cccc2[nH]ncc12	-4	/	-17%	/	10%	-3%
CCOc1ccc2c(c1)C(=NNC(=O)c1ccncc1)c1cc(OCC)ccc1-2	-95*	i	3.2µM*	6%	-4%	6.3µM*
CNC(=S)N/N=C/c1ccc2c(c1)OCCO2	-24	/	1%	/	-14%	-3%
O=C(Nc1cccc(S(=O)(=O)NC2=NCCC2)c1)c1ccc(C(F)(F)F)cc1	-60*	-9%	-15%	-18%	?	0%
COc1ccc(OC)c(-c2nc(C(=O)NC3CCN(Cc4ccccc4)CC3)cc3c2[nH]c2ccccc23)c1	25	-29%	/	-19%	6.3µM*	/
CN(C)c1cccc(C(=O)Nc2cccc(F)c2)c1	90	-4%	?	-13%	1%	?
Cc1ccc(CN(C)C(=O)c2cccc(S(=O)(=O)N3CCN(c4ccccc4)CC3)c2)cc1	-39	-28%	?	-10%	?	?
SMILES	HCMV antiviral	VACV mCherry inh	Marburg entry inh	Vaccinia Venus	HCV inh	Lassa entry inh
O=C(NCc1cccc(Cl)c1)c1cccn1-c1nnc(N2CCCC2)s1	?	-18%	/	-17%	/	-14%[46.1 µM]
Cc1nc2c(-c3ccccc3)c(C)[nH]n2c(=O)c1Cc1ccc(Br)cc1	-97*	-19%[7.34 µM]	?	-8%[7.34 µM]	/	?
O=C(OCC1CCCO1)c1ccc2c(c1)N(Cc1ccccc1F)C(=O)c1ccccc1S2(=O)=O (stereo not drawn)	-11	9%	/	0%	/	3%[46.1 µM]
CCCCCc1ccc(-c2cn(Cc3ccc4c(c3)C(=O)c3ccccc3C4=O)nn2)cc1	/	-17%	/	-13%	/	/
COc1cc(CN2CCOc3ccc(CN4CCC(O)(c5cccnc5)CC4)cc3C2)cc(OC)c1	/	-17%	/	4%	/	/
CNC[C@@H](CC1CCCCC1)NC[C@H](CC(C)C)NCCc1cccc(C(F)(F)F)c1	-99*	14µM*	/	?	?	/
N#Cc1cccc(NC(=O)C2CCN(S(=O)(=O)c3ccc4[nH]c(=O)ccc4c3)CC2)c1	8	8%	/	2%	/	?
Cc1onc(-c2ccccc2)c1-c1ccnn1S(=O)(=O)c1ccc(Cl)cc1	0	-6%	11%[14.2 µM]	0%	-24%	-11%
COc1cc(-c2cnc3ccccc3c2)cc2c1OCCN(C(=O)CCn1nc(C)cc1C)C2	/	-7%	/	-4%	/	/
CCSc1cc(N2CCCC2)nc(-c2cccc(C)c2)n1	-62*	i	?	1%	?	?
Cc1ccccc1OCc1n(CC(=O)OC2CC(C)CCC2C(C)C)c2ccccc2[n+]1C (stereo not drawn)	-96*	?	3.5µM*	11µM*	?	?
Nc1nccc(/C=C/c2c(F)cccc2Cl)n1	-68*	-12%	-26%[46.1 µM]	-19%	-7%	3%
COc1cc(C2c3c([nH]c(=O)[nH]c3=O)Nc3ccc4ccccc4c32)ccc1O (stereo not drawn)	57	?	?	-3%	10µM*	-1%
COc1ccccc1C(=O)NCC(=O)N/N=C/c1cc(Br)ccc1OC(=O)/C=C\c1ccco1	-37	/	2%	/	?	10%
Cc1cc(C)c(C(=O)CSc2nc3ccccc3c(=O)[nH]2)cc1C	46	i	5%	-6%	11%	18%
C[C@@H]1CCCCO[C@@H](CN(C)CC2CCCCC2)[C@@H](C)CN([C@H](C)CO)C(=O)c2cc(NC(=O)Nc3ccc4c(c3)OCO4)ccc2O1	9	/	/	/	/	/
COc1cc(OC)cc(C(=O)Nc2sc3c(c2C(N)=O)CCC3)c1	-16	?	0%[46.1 µM]	?	2µM*	?
COc1cccc(C(=O)N(Cc2sccc2C)C2CCS(=O)(=O)C2)c1 (stereo not drawn)	26	-3%	-21%[46.1 µM]	-9%	/	4%[46.1 µM]
COc1ccccc1CCNc1ncnc2sc(C(=O)N3CCCN(C=O)CC3)c(C)c12	/	-13%	/	-6%	/	/
CCC(C(=O)NC1CCCCC1)n1nc(C)c2sc3ccccc3c2c1=O (stereo not drawn)	3	-22%	4%[46.1 µM]	-20%	/	18%[46.1 µM]
COc1cccc(CNCCc2c[nH]c3ccccc23)c1OCc1ccccc1	?	-30%	?	?	10µM*	?
O=C(COc1ccc(Cl)cc1)Nc1ccc(N2CCN(C(=O)c3ccco3)CC2)cc1	-86*	-20%	?	?	10µM*	?
CCOc1cc(/C=C(/C#N)C(=O)Nc2ccc(O)cc2)cc(Br)c1O	-61*	?	?	-28%	-24%	?
CCOc1cccc(CC(=O)N2CCc3c([nH]c4ccccc34)C2c2ccc(Cl)cc2)c1OCC (stereo not drawn)	-2	i	/	-14%	/	?
